Results: PMC5836133, “The intracellular immune receptor Rx1 regulates the DNA-binding activity of a Golden2-like transcription factor”
Over roughly 16,000 sequences, “e-score” has its median near -0.044; the highest 2% begin near 0.38. The full list was thinned out, with the highest values kept by preference.

Molecular target: T1, GST-NbGlk1(82-244) (Nicotiana benthamiana)
T1 chain: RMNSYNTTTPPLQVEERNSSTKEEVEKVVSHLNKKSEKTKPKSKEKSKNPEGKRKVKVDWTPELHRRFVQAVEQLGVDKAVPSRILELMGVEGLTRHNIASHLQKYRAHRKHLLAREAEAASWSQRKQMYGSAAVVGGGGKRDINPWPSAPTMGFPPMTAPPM
Assay: protein-binding microarray; NbGlk1 is a Golden2-like transcription factor of Nicotiana benthamiana; high values mean tight binding
Settings: protein: recombinant; tags: GST (pTH6838); dsDNA, one strand shown
ATTACTCA showed a binding signal of 0.208 ± 0.0879 E-score.
With CAAATCAG the binding signal was 0.268 ± 0.0183 E-score.
CAAATCTG was tested, and the binding signal was 0.43 ± 0.00733 E-score.
In the case of ATTCCCCG, the binding signal is reported as 0.32 ± 0.0628 E-score.
AAGATCTG gave a binding signal of 0.362 ± 0.0161 E-score.
For ACAAAAAT, the binding signal was 0.238 ± 0.045 E-score.
Work on AGGCAAAT yielded a binding signal of 0.238 ± 0.00762 E-score.
Sequence AATCTCTC has a binding signal of 0.368 ± 0.0262 E-score.
In the case of AAAATCGG, the binding signal is reported as 0.363 ± 0.0144 E-score.
ATCGAAAT gave a binding signal of 0.387 ± 0.0408 E-score.
With AGCAAATC the binding signal was 0.4187 ± 0.000896 E-score.
In the case of AGAATTCG, the binding signal is reported as 0.221 ± 0.0588 E-score.
AAATATCC gave a binding signal of 0.42 ± 0.011 E-score.
With ATTTCGTG the binding signal was 0.367 ± 0.0218 E-score.
Work on ATTCTCTG yielded a binding signal of 0.358 ± 0.0226 E-score.
In the case of AGATATTC, the binding signal is reported as 0.451 ± 0.0112 E-score.
In the case of ATCTACAC, the binding signal is reported as 0.34 ± 0.0325 E-score.
For ATATCGCC, the binding signal was 0.333 ± 0.0165 E-score.
AATCCTTC was tested, and the binding signal was 0.265 ± 0.077 E-score.
With CACAATCG the binding signal was 0.268 ± 0.00572 E-score.
For AAATCTGA, the binding signal was 0.469 E-score.
With AATCTCAT the binding signal was 0.4204 ± 0.00133 E-score.
Work on ATCTCGCC yielded a binding signal of 0.314 ± 0.0254 E-score.
AAGGTAAT was tested, and the binding signal was 0.217 ± 0.0574 E-score.
AGGAAAAT was tested, and the binding signal was 0.226 ± 0.0215 E-score.
CAGAATTC was tested, and the binding signal was 0.234 ± 0.013 E-score.
With ATATGAAA the binding signal was 0.266 ± 0.036 E-score.
ATAGAGAA gave a binding signal of 0.231 ± 0.0678 E-score.
For ATCCTAAC, the binding signal was 0.254 ± 0.069 E-score.
ATGTGATA showed a binding signal of 0.231 ± 0.0239 E-score.
With ATATCGGA the binding signal was 0.369 ± 0.015 E-score.
AAGATATA showed a binding signal of 0.3097 ± 0.00108 E-score.
ACTCAGAT gave a binding signal of 0.255 ± 0.0118 E-score.
For ATTTCGGA, the binding signal was 0.309 ± 0.0179 E-score.
Sequence ATTTCTCA has a binding signal of 0.248 ± 0.108 E-score.
AGAATCTG showed a binding signal of 0.4793 ± 0.00413 E-score.
With CAAGATTG the binding signal was 0.308 ± 0.0144 E-score.
ATCTGGAC gave a binding signal of 0.346 ± 0.0997 E-score.
Sequence AAATCGGC has a binding signal of 0.302 ± 0.0126 E-score.
With ATAATCAA the binding signal was 0.216 ± 0.00752 E-score.
With AGATCGTA the binding signal was 0.283 ± 0.0295 E-score.
With ATCGAATC the binding signal was 0.354 ± 0.00608 E-score.
Work on AATCCAAC yielded a binding signal of 0.348 ± 0.0137 E-score.
In the case of AAATATAT, the binding signal is reported as 0.326 ± 0.0239 E-score.
In the case of AATCCGAA, the binding signal is reported as 0.406 ± 0.0054 E-score.
Work on AAAGTATC yielded a binding signal of 0.243 ± 0.0118 E-score.
For AATATAGA, the binding signal was 0.271 ± 0.00595 E-score.
CACCGATA showed a binding signal of 0.256 ± 0.0751 E-score.
Sequence AAGGATAT has a binding signal of 0.387 ± 0.00749 E-score.
In the case of ATATGCAC, the binding signal is reported as 0.266 ± 0.0704 E-score.
CAGATCTG was tested, and the binding signal was 0.38 ± 0.0481 E-score.
With ATTTATTA the binding signal was 0.249 ± 0.00743 E-score.
With ACCAAGAT the binding signal was 0.289 ± 0.0649 E-score.
AATCTTTC showed a binding signal of 0.387 ± 0.0286 E-score.
AATCTGAT was tested, and the binding signal was 0.414 ± 0.0225 E-score.
For AATCTAAA, the binding signal was 0.403 ± 0.0351 E-score.
For ATTGTGTG, the binding signal was 0.203 ± 0.0438 E-score.
For CAATCAAA, the binding signal was 0.214 ± 0.036 E-score.
In the case of AATATTAC, the binding signal is reported as 0.235 ± 0.084 E-score.
With AATCCCCT the binding signal was 0.2621 ± 0.00234 E-score.
Sequence AGATCCGA has a binding signal of 0.307 ± 0.0187 E-score.
ATCCAATA gave a binding signal of 0.324 ± 0.0209 E-score.
AGATTATG gave a binding signal of 0.35 ± 0.0249 E-score.
AATCCGCT was tested, and the binding signal was 0.388 ± 0.0352 E-score.
AGGATCCA gave a binding signal of 0.237 ± 0.027 E-score.
For ATCTGTTG, the binding signal was 0.301 ± 0.07 E-score.
ACGAAGAT showed a binding signal of 0.31 ± 0.00598 E-score.
ATCTAGAC gave a binding signal of 0.287 ± 0.00928 E-score.
For AAATCTTG, the binding signal was 0.4213 ± 0.00314 E-score.
ATTTTATA gave a binding signal of 0.281 ± 0.0713 E-score.
AGATCACG showed a binding signal of 0.26 ± 0.003 E-score.
AATCTCAG gave a binding signal of 0.428 ± 0.00714 E-score.
In the case of ATTCCCGG, the binding signal is reported as 0.283 ± 0.0331 E-score.
With AAGTAAAA the binding signal was 0.21 ± 0.144 E-score.
Sequence AGATATAC has a binding signal of 0.241 ± 0.00443 E-score.
With ATCTCAGC the binding signal was 0.22 ± 0.0276 E-score.
AGATCTAA gave a binding signal of 0.303 ± 0.0304 E-score.
Sequence ATCTACTA has a binding signal of 0.341 ± 0.0266 E-score.
ATTCCCAA showed a binding signal of 0.344 ± 0.0159 E-score.
AATCTTAC showed a binding signal of 0.375 ± 0.0424 E-score.
AAATAGAT was tested, and the binding signal was 0.264 ± 0.0472 E-score.
In the case of ATACGCGC, the binding signal is reported as 0.223 ± 0.0538 E-score.
In the case of ATACTCAT, the binding signal is reported as 0.264 ± 0.0418 E-score.
Work on AATTGCGT yielded a binding signal of 0.233 ± 0.0124 E-score.
Sequence AACAGGAA has a binding signal of 0.207 ± 0.0723 E-score.
ACGGAATC showed a binding signal of 0.453 ± 0.0108 E-score.
